Our source for the Potency and activity (max response) values is PubChem BioAssay (NCATS).

The target in test [1] is Cytochrome P450 3A7 (Homo sapiens) (UniProt P24462). The experiment in a line: Cytochrome P450 family 3 subfamily A member 7 (CYP3A7) small molecule antagonists: luciferase biochemical qHTS assay (AID 1963596). Note: % is set by controls: 0 for no effect and ±100 for the full control effect; nearly all actives have a fitted effect of over 40% in size. The note with it: P450-Glo CYP3A7 enzyme luminescence, 1 h; series mostly up to 57.4 µM. The essentials:
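Enzyme-substrate mix + cpd (DMSO), 10 min RT; + NADPH regen system, 1 h RT; + luciferin detection reagent, 20 min RT; luminescence read. Proluciferin substrate, P450-Glo format, 1536-well qHTS.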
(qHTS replaces the single test concentration by a dilution series.)

Test [2] can be described thus: Viability qHTS for spleen associated tyrosine kinase inhibitor (SYKi) naive MV4-11 cells (AID 1963823). Note: nearly all actives have a fitted effect of over 40% in size. Note: potency is the fitted concentration of half-maximal effect. The note with it: MV4-11 AML viability, CellTiter-Glo luminescence, 72 h; series mostly up to 45 µM. The essentials:
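Seeding of 500 SYKi-naive MV4-11 cells per well onto pre-dispensed compounds preceded a 72 hr incubation at 37 C. Luminescent CellTiter-Glo signal, read after 10 min at room temperature, reflected viable cells.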

Test [3] can be described thus: Viability qHTS for spleen associated tyrosine kinase inhibitor (SYKi) drug resistant MV4-11 cells (AID 1963824). Note: nearly all actives have a fitted effect of over 35% in size. Note: potency is the fitted concentration of half-maximal effect. To be noted: SYKi-resistant MV4-11 viability, CellTiter-Glo, 72 h; series mostly up to 45 µM. The essentials:
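CellTiter-Glo luminescence, read 10 min after reagent addition, reports viability after a 72 hr compound exposure. Cells are an MV4-11 line made resistant to SYK inhibition, seeded at 500 per well onto compound-containing plates.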

A short description of test [4]: Quantitative highthroughput screen to assess conditional lethalithy of NOMO1 cells grown in Human Plasma-Like Medium with dialyzed fetal bovine serum (HPLM+ds) (AID 1963878).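 For Viability: 100% = DMSO wells and 0% = empty wells on each plate.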 Note: nearly all actives have a fitted effect of over 35% in size. Note: potency is the fitted concentration of half-maximal effect. To be noted: NOMO1 AML cells in HPLM+ds, CellTiter-Glo viability, 48 h; series mostly up to 45.8 µM. The essentials: (§1)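 Each medium arm—HPLM with 10% dialyzed FBS, or RPMI1640 with 5 mM glucose and 10% untreated or dialyzed FBS—was screened against an 11-point, 3-fold compound titration for 48 h at 37 °C, with CellTiter-Glo luminescence as endpoint.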
For orientation: In ATP-based viability assays light output follows the ATP content of the culture.

Test [5] is described as follows: Quantitative highthroughput screen to assess conditional lethalithy of P12 Ichikawa cells grown in Human Plasma-Like Medium with dialyzed fetal bovine serum (HPLM+ds) (AID 1963879). Note: nearly all actives have a fitted effect of over 35% in size. Note: potency is the fitted concentration of half-maximal effect. The note with it: ATP luminescence, 48 h; Potency: viability; series mostly up to 45.8 µM. The essentials:
as §1

Test [6] is described as follows: Quantitative highthroughput screen to assess conditional lethalithy of P12 Ichikawa cells grown in RPMI1640 with dialyzed fetal bovine serum (RPMI+ds) (AID 1963880).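 For Viability: 100% = DMSO wells and 0% = empty wells on each plate.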 Note: nearly all actives have a fitted effect of over 35% in size. Note: potency is the fitted concentration of half-maximal effect. To be noted: ATP luminescence, 48 h; Potency: P12-Ichikawa viability; series mostly up to 45.8 µM. The essentials:
as §1

Test [7] can be described thus: Quantitative highthroughput screen to assess conditional lethalithy of P12 Ichikawa cells grown in RPMI1640 with untreated serum (RPMI+s) (AID 1963881).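 For Viability: 100% = DMSO wells and 0% = empty wells without cells.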 Note: nearly all actives have a fitted effect of over 35% in size. Note: potency is the fitted concentration of half-maximal effect. The note with it: ATP luminescence, 48 h; Potency: viability; series mostly up to 45.8 µM. In outline:
as §1

The nature of test [8]: Quantitative highthroughput screen to assess conditional lethalithy of SEM cells grown in Human Plasma-Like Medium with dialyzed fetal bovine serum (HPLM+ds) (AID 1963882). Note: nearly all actives have a fitted effect of over 35% in size. Note: potency is the fitted concentration of half-maximal effect. The note with it: SEM B-ALL cells in HPLM+ds, CellTiter-Glo viability, 48 h; series mostly up to 45.8 µM. The essentials: as §1
A short description of test [9]: Quantitative highthroughput screen to assess conditional lethalithy of SEM cells grown in RPMI1640 with unreated serum (RPMI+s) (AID 1963883).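 For Viability: 100% = DMSO wells and 0% = empty wells without cells.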 Note: nearly all actives have a fitted effect of over 35% in size. Note: potency is the fitted concentration of half-maximal effect. To be noted: SEM B-ALL cells, CellTiter-Glo viability, 48 h; series mostly up to 45.8 µM. The essentials:
as §1

The nature of test [10]: Quantitative highthroughput screen to assess conditional lethalithy of SEM cells grown in RPMI1640 with dialyzed fetal bovine serum (RPMI+ds) (AID 1963884).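 For Viability: 100% = DMSO control wells and 0% = empty wells without cells.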 Note: nearly all actives have a fitted effect of over 35% in size. Note: potency is the fitted concentration of half-maximal effect. The note with it: SEM B-ALL cells, RPMI+dialyzed FBS, CellTiter-Glo viability, 48 h; series mostly up to 45.8 µM. In outline: as §1
Test [11] can be described thus: Cellular viability qHTS for adrenocortical cancer (ACC) cell line SW-13 (AID 1963989).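 For activity (max response): cells grown in serum-free medium with ITS supplement; % is set by controls: 0 for no effect and ±100 for the full control effect.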 Note: nearly all actives have a fitted effect of over 65% in size. Note: potency is the fitted concentration of half-maximal effect. To be noted: SW-13 ACC cells viability, CellTiter-Glo, 48 h; activity (max response): active compounds read low. In outline: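 Luminescent ATP read-out (CellTiter-Glo, 20 min at room temperature) measured metabolically competent SW-13 cells after 48 h compound treatment. Final concentrations spanned up to 46 uM; bortezomib served as positive control.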

Test [12] is described as follows: Quantitative highthroughput screen to assess conditional lethalithy of NOMO1 cells grown in RPMI1640 with untreated serum (RPMI+s) (AID 1963876). The note with it: NOMO1 AML cells in RPMI+serum, CellTiter-Glo viability, 48 h; series mostly up to 45.8 µM. The essentials: as §1
Test [13] can be described thus: Cellular viability qHTS for adrenocortical cancer (ACC) cell line NCI-H295R (AID 1963990). Note: nearly all actives have a fitted effect of over 60% in size. Note: potency is the fitted concentration of half-maximal effect. The note with it: CellTiter-Glo ATP luminescence, 48 h; series mostly up to 46.1 µM. The essentials:
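IC50 and maximal efficacy derive from four-parameter logistic modelling of titration curves, with reads scaled between DMSO-only wells (0%) and doxorubicin hydrochloride (100% inhibition). Compounds spanned up to 46 uM over 48 h.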

A short description of test [14]: Quantitative highthroughput screen to assess conditional lethalithy of NOMO1 cells grown in RPMI1640 with dialyzed fetal bovine serum (RPMI+ds) (AID 1963877).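 Note: 100% = DMSO control wells and 0% = empty wells; nearly all actives have a fitted effect of over 30% in size.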 The note with it: NOMO1 in RPMI+dialyzed FBS viability, ATP luminescence, 48 h; series mostly up to 45.8 µM. The essentials: as §1

Where “and” joins values, the source holds several entries; their conditions need not be identical. Equal values may be shown once. Records with an inconclusive call do not appear. A number with no mark means an inactive call. Calls of active or inactive are those of the source. Calls come from the whole dose curve; as a rule, active = well fitted curve in the direction sought with a large enough effect; inconclusive = small, poorly fitted or top-dose-only effect, or another doubt; inactive = no such curve, though single readings can be large; an effect the other way counts as inactive or inconclusive.

Chain of Cytochrome P450 3A7 (Homo sapiens) (P24462 whole entry, looked up): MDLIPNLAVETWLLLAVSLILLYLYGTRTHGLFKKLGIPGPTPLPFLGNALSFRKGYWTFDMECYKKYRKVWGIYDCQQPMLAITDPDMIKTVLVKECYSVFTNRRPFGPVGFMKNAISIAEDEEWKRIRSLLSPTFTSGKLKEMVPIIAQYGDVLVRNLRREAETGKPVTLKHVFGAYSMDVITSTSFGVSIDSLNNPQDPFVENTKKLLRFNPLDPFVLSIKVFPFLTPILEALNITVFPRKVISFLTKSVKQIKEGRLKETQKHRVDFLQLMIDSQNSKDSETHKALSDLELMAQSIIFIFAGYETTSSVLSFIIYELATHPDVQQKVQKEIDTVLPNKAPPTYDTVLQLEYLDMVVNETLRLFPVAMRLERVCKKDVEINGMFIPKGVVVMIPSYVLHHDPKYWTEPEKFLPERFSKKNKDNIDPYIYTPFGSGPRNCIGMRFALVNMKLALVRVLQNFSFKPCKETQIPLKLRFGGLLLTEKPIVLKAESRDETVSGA

With `O=C1NC(O)CCN1[C@@H]1O[C@H](CO)[C@H](O)[C@H]1O` (some centres undefined), the Potency entry in test [1], in [2], in [3], in test [5], in [6] and in [7] was “inactive” throughout. In addition, the Potency result in [8], in test [9] and in test [10] was “inactive” each time. Moreover, the Potency in test [4] was 20.9 µM (active). Also, in [11], the activity (max response) was -1.6%.
Regarding `Cc1nc2ccc(CN(C)c3ccc(C(=O)N[C@@H](CCC(=O)O)C(=O)O)s3)cc2c(=O)[nH]1`, the Potency entry in [1], in [9] and in test [13] was “inactive” each time. Besides, the Potency in [2] was 6.6 nM (active); in [3] it was 7.4 nM (active); in [12], 0.418 µM (active).
For `O=P(O)(O)C(O)(Cc1cccnc1)P(=O)(O)O`, the Potency entry in test [1], in test [2], in test [3], in test [14], in [4] and in [6] was “inactive” throughout. Moreover, the Potency result in test [7] and in [13] was “inactive” throughout. In addition, in test [11], the activity (max response) is 11.3% and 10.6%.
With `CC(C)NCC(O)COc1ccc(CCOCC2CC2)cc1` (centres undefined), the Potency result in test [1], in [2], in [3], in test [5], in test [6] and in test [8] was “inactive” throughout. The Potency entry in test [10] and in [13] was “inactive” in each case. For the same molecule, the Potency in test [4] is 16.6 µM (active). Moreover, the activity (max response) in [11] is -8.57%.
Regarding `Cc1cnc(CNC(=O)c2c(=O)c3ccc(N4CCCN(C)CC4)nc3n3c2sc2ccccc23)cn1`, the Potency entry in test [1], in test [4] and in test [5] was “inactive” in each case. The Potency in test [2] is 841 nM (active); in test [3], 1680 nM (active); in [6], 10.2 µM (active).
As for `Nc1ccn([C@H]2CC[C@@H](CO)O2)c(=O)n1`, the Potency result in test [1], in test [2], in [3] and in [13] was “inactive” throughout. Further, the Potency was 23.5 µM (active) in [4] and 7.43 µM (active) in test [10]. Further, in [11], the activity (max response) was 0.291%.
Regarding `Cc1ccc(S(=O)(=O)NC(=O)NN2CC3CCCC3C2)cc1` (centres undefined), the Potency result in [1], in test [2], in test [3] and in [13] was “inactive” throughout. The Potency in test [5] was 5.9 µM (active); in test [6] it was 2.96 µM (active); in test [7] it was 4.18 µM (active); in test [8], 5.9 µM (active); in test [9], 4.18 µM (active).
Consider `COc1cc2c(Oc3ccc4[nH]c(C)cc4c3F)ncnc2cc1OCCCN1CCCC1`, for which the Potency entry in test [1] was “inactive”. Moreover, the Potency was 13 µM (active) and 3.32 µM (active) in test [2]; 5.8 µM (active) and 2.63 µM (active) in test [3]; 9.35 µM (active) in [8]; 4.18 µM (active) in test [9]; 5.26 µM (active) in [10]; 25.1 µM (active) in [11]. Besides, the Potency in test [13] is 22.4 µM (active).
For `CCOC(=O)[C@H](CCc1ccccc1)N[C@@H](C)C(=O)N1C(=O)N(C)C[C@H]1C(=O)O`, the Potency result in [1], in [2] and in test [3] was “inactive” each time. Also, in test [11], the activity (max response) is 5.98%.
In the case of `COC(=O)Nc1nc2ccc(Sc3ccccc3)cc2[nH]1`, the Potency entry in test [1] is “inactive”. The Potency in test [2] is 372 nM (active); in test [3] it was 417 nM (active); in test [9], 2.35 µM (active); in [10] it was 2.96 µM (active); in test [11], 184 nM (active) and 316 nM (active); in test [13], 130 nM (active) and 316 nM (active).
As to `O=c1ccc2ccccc2o1`, the Potency result in test [1], in [2] and in test [3] was “inactive” each time. Besides, the activity (max response) in [11] was -0.445%.
`NC(N)=NS(=O)(=O)c1ccc(N)cc1`: the Potency result in test [1], in [2] and in test [3] was “inactive” throughout. Further, the activity (max response) in test [11] is 7.35%.
For `COc1cccc2cc(-c3nc(C4CCC(C(=O)O)CC4)n4ncnc(N)c34)[nH]c12` (centres undefined), the Potency result in [1] was “inactive”. Besides, the Potency in test [2] was 461 nM (active) and 366 nM (active); in test [3] it was 580 nM (active) and 461 nM (active); in test [5], 0.296 µM (active); in [7] it was 0.59 µM (active); in test [8], 0.59 µM (active); in test [9] it was 0.935 µM (active). Besides, the Potency in test [10] is 1.18 µM (active).
With `CN(Cc1cnc2nc(N)nc(N)c2n1)c1ccc(C(=O)N[C@@H](CCC(=O)O)C(=O)O)cc1`, the Potency entry in [1] is “inactive”. The Potency was 10.6 nM (active) and 37.2 nM (active) in test [2]; 10.6 nM (active) and 46.8 nM (active) in test [3]; 0.0662 µM (active) in test [5]; 0.105 µM (active) in test [6]; 0.132 µM (active) in [8]; 1.05 µM (active) in test [9]. For the same molecule, the Potency in test [10] was 0.0833 µM (active); in test [11], 18.4 nM (active) and 251 nM (active); in test [13], 13 nM (active) and 316 nM (active).
For the molecule `CC(C)(C)NCC(O)c1ccc(O)c(CO)c1` (centres undefined), the Potency entry in [1], in [2], in test [3], in [8], in [9] and in test [13] was “inactive” in each case. Also, the Potency in test [7] was 4.18 µM (active). Also, in test [11], the activity (max response) is 0.289% and -0.385%.
Take `CCN1CCc2nc(N)oc2CC1`: the Potency entry in test [1], in [2] and in test [3] was “inactive” throughout. The activity (max response) in test [11] was 7.47%.
Regarding `COc1c(OCCCN2CCOCC2)ccc2c3n(c(=NC(=O)c4cnc(N)nc4)nc12)CCN3`, the Potency entry in test [1] is “inactive”. Moreover, the Potency is 47.3 nM (active) and 53.9 nM (active) in [2]; 37.6 nM (active) and 241 nM (active) in test [3]; 0.182 µM (active) in test [5]; 2.04 µM (active) in [9]; 0.237 µM (active) in [13].
On to `CC(=O)Oc1ccc(C)cc1`, for which the Potency entry in test [1], in test [2] and in test [3] was “inactive” throughout. Also, the activity (max response) in test [11] was 6.29%.
Consider `C[C@@H](O)[C@H]1C(=O)N2C(C(=O)O)=C([C@H]3CCCO3)S[C@H]12`, for which the Potency entry in [1], in test [2] and in test [3] was “inactive” each time. Besides, in test [11], the activity (max response) is 12.4%.
